Experimental data from PubChem BioAssay AID1778 (Sanford-Burnham Center for Chemical Genomics, 2009).
Out of some 290,000 compounds screened, about 260 (0.09%) were called active. Cut-off read from the data, not from the text of the source: active = inhibition above about 50%; inactive = the rest. Only a selection was taken, and actives are over-represented in it overall. Potency and affinity values are given separately.

Target: Kappa-type opioid receptor (Homo sapiens) (UniProt P41145)
Assay: kappa opioid receptor blockers – cell-based, luminescence, uHTS (AID 1778)
Conditions: KOR beta-arrestin recruitment, antagonist mode, stronger effect = higher value; at 10 µM unless noted

Kappa-type opioid receptor (Homo sapiens), sequence (P41145 whole entry, looked up): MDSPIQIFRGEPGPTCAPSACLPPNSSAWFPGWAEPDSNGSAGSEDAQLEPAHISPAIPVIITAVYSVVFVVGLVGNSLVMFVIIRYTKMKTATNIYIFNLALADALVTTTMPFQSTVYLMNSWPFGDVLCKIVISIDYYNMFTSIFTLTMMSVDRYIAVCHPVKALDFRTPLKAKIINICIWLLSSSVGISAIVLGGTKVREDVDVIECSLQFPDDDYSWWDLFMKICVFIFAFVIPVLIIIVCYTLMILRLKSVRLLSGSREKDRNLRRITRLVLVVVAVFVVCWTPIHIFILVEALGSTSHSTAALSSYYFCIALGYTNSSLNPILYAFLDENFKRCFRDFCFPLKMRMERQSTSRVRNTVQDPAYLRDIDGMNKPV

Row | SMILES | inhibition
1 | COc1ccc(C(=O)/C=C/C(=O)N(CC(=O)NC2CCCCC2)Cc2ccccc2OC)c(O)c1 | 56.3% (active)
2 | CS(=O)(=O)NCCCCCCNS(C)(=O)=O | -28.3% (inactive)
3 | O=C(Nc1cccc2c1CCCC2)c1cc([N+](=O)[O-])cc([N+](=O)[O-])c1 | -11.2% (inactive)
4 | CC(=O)Nc1cccc(NC(=O)COc2nncc3ccccc23)c1 | 13.2% (inactive)
5 | CC1=C(C(=O)Nc2ccccc2C)C(c2ccccc2)NC(=O)N1 (configuration not stated) | -32.2% (inactive)
6 | Cc1cc(C(c2ccc(C)o2)c2ccc(C)o2)c(O)c([N+](=O)[O-])c1 | -22.8% (inactive)
7 | CCOc1cc(CNC2CCCC2)cc(Cl)c1OCc1ccc(F)cc1 | -17.1% (inactive)
8 | CCOC(=O)N1CCN(C(=O)Nc2sc3nc4n(c(=O)c3c2C)CCC(C)CC4)CC1 (configuration not stated) | -7.4% (inactive)
9 | Oc1[nH]c(=S)sc1C=C1N=c2ccccc2=N1 | 6.5% (inactive)
10 | Oc1[nH]c2ccc(Br)cc2c1N=NC(=S)N1CCOCC1 | 49.6% (inactive)
11 | O=C(O)c1ccc(N/N=C/c2cccc3nccnc23)cc1 | 14.2% (inactive)
12 | CCOCCCNC(=O)C(c1ccc(C)cc1)N(Cc1ccc2c(c1)OCO2)C(=O)CNC(C)=O (configuration not stated) | -0.2% (inactive)
13 | CC(C)(C)C1CCc2c(sc(NC(=O)c3cccs3)c2C(N)=O)C1 (configuration not stated) | -55.5% (inactive)
14 | Cc1ccc(NC(=O)CCCCCN2C(=O)[C@@H]3Cc4ccccc4CN3C2=O)c(C)c1 | 26.6% (inactive)
15 | CN(C)C(=O)c1c2c(nc3ccccc13)-c1ccccc1CC2 | 7.9% (inactive)
16 | CC1CCCCN1C(=O)COc1ccccc1F (configuration not stated) | -32.6% [at 20 µM] (inactive)
17 | CCCN1C2CCCC1CC(NC(=O)c1ccccc1OCC)C2 (configuration not stated) | 12% (inactive)
18 | COc1cccc(CN2CCN(C(=O)c3oc4c(F)cccc4c3C)CC2=O)c1 | -26.9% [at 20 µM] (inactive)
19 | CC(C)(C)C1CCC(=NNC(=S)Nc2cccnc2)CC1 (configuration not stated) | 11.2% (inactive)
20 | CC(=O)c1sc(-c2ccccc2)cc1N | 4.5% (inactive)
21 | Cc1ccc(NC(=O)C2CCN(S(=O)(=O)c3ccc4c(c3)NC(=O)C(C)S4)CC2)c(C)c1 (configuration not stated) | 11.1% (inactive)
22 | COc1cccc(NC(=O)C2CCN(C(=O)NC3CCCCC3)CC2)c1 | -51.6% (inactive)
23 | O=S(=O)(NCCc1ccccc1)c1ccc(-n2cnnn2)cc1 | -7.2% (inactive)
24 | CC(=O)N1CCc2cc(S(=O)(=O)NC(Cc3ccccc3)C(=O)NCCN3CCCCC3C)ccc21 (configuration not stated) | 15% (inactive)
25 | CCO/C(=C/c1sc2ccc(OC)cc2[n+]1CCCS(=O)(=O)[O-])CC | 2.7% (inactive)
26 | O=S(=O)(O)c1cccc2c(N=Nc3ccc(O)c4ncccc34)cccc12 | -7.2% (inactive)
27 | CSc1oc(-c2ccccc2)nc1S(=O)(=O)c1ccc(F)cc1 | -25.9% (inactive)
